Screens (PubChem BioAssay)
miR122 inh – blocks miR-122 activity in Huh7 sensor cells. Huh7 miR-122 Renilla luciferase sensor, 48 h; neutral wells = 0, positive control = 100. activation (reporter increase), % at 12.5 µM. 0.3% of 340,000 active;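 active = mean replicate activation score at least 90 and every replicate individually at or above 90; inconclusive = only one of the two criteria met; inactive = neither criterion met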;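 also: higher luciferase means less miR-122 activity so hits act as miR-122 inhibitors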
Dyrk1A ADPGlo – Dyrk1A (rat) kinase inhibition | 0.43% of 310,000 active | inhibition, % at 12.5 µM | Q63470 | AID 504441 | ADP-Glo luminescence, NFATc1 peptide
INS-1E GSIS act – primary screen for activators of insulin secretion dependent on glucose, INS-1E cells, GLuc reporter luminescence; INS-1E GLuc reporter insulin secretion, 2-3 h; activation, % at 16.6 µM; 0.61% of 370,000 active; AID 743287;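 active = lowest replicate activation of at least 40%, so every replicate reaches that level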
Wnt act – Wnt/beta-catenin pathway activation; 1.2% of 300,000 active; activation, % at 9.35 µM; AID 743398; Wnt/beta-catenin reporter cell assay, activator, plate reader; in the data active = activation above about 30%, passing the limit was not always enough; inconclusive = no clear call, values can overlap the other calls
NSD2 inh – blocks human histone methyltransferase NSD2; O96028; NSD2 peptide methylation, AlphaScreen, 120 min; inhibition, % at 12.5 µM; 0.54% of 310,000 active; AID 743445
Target sequence (O96028 whole entry, looked up): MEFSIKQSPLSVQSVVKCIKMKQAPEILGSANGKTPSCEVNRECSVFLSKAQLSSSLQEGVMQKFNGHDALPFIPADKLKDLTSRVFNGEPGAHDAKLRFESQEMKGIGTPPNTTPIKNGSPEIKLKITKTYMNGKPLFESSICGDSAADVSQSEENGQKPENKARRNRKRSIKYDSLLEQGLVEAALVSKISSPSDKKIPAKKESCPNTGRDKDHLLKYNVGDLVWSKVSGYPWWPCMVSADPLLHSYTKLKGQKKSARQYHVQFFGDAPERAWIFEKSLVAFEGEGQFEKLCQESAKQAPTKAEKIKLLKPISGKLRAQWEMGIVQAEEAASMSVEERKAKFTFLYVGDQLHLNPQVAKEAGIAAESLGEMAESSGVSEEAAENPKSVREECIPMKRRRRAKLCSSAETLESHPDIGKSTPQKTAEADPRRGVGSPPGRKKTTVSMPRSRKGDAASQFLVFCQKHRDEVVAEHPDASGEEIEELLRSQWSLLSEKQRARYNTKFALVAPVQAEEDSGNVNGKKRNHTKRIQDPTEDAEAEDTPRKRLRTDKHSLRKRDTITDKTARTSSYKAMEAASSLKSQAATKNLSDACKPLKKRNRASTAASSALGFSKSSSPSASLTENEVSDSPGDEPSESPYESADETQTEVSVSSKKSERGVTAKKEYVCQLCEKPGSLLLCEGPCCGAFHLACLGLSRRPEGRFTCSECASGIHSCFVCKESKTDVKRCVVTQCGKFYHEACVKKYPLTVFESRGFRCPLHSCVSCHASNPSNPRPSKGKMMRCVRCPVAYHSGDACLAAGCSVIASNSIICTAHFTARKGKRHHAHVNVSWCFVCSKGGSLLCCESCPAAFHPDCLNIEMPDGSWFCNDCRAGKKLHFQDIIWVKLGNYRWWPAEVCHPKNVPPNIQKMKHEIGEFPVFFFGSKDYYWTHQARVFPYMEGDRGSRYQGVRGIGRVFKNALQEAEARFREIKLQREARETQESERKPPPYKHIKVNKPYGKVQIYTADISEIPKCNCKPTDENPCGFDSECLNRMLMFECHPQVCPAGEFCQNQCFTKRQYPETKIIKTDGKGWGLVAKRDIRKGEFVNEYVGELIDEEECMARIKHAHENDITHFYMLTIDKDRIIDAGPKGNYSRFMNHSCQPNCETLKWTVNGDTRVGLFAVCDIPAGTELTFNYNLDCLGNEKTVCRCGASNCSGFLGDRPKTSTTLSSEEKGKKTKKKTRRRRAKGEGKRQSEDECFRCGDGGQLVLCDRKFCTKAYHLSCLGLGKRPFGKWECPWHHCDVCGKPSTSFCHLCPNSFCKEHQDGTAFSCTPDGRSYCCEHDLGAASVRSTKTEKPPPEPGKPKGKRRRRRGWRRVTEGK
MITF TRPM1 HTS – increases MITF-driven TRPM1 promoter luciferase signal | SK-MEL-5 TRPM1-promoter luciferase, 24 h; % of positive control, neutral wells = 0 | activation, % at 12.5 µM | 0.75% of 300,000 active;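 active = mean activation of at least 80% with every replicate also reaching 80%; inconclusive = mean reaches 80% but some replicate falls short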
ADP-Glo artifact – interferes with ADP-Glo luciferase readout without Dyrk1A. shares compounds with Dyrk1A ADPGlo. ADP-Glo luciferase artifact assay, no Dyrk1A, luminescence. AC50, µM (top dose mostly 12 µM). 1,300 tested, under 10 active. AID 588348;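 active = fitted half-maximal dose AC50 no more than ten times the top valid tested dose, with luminescence dropping as dose rises; inconclusive = poor fit, or flat fit with 30 to 70% inhibition; inactive = the rest, signal increases included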
Numbers stand for hits; – = inactive; ? = inconclusive; · = no result shown. Rows were chosen to be rich in hits. Some 2.4% of all compounds tested hit in one or more screens of this group. Rule as the data show it, unless noted: active = inhibition above about 50%; inactive = the rest.

SMILES	miR122 inh	Dyrk1A ADPGlo	INS-1E GSIS act	Wnt act	NSD2 inh	MITF TRPM1 HTS	ADP-Glo artifact
COc1ccccc1N=c1oc2cc(O)ccc2cc1C(N)=O	–	93	·	–	–	–	–
Oc1ccc(/C=N/n2c(-c3ccccc3)n[nH]c2=S)cc1Br	–	56	–	–	–	–	–
O=C(COC(=O)c1cccs1)c1ccccc1	–	–	·	·	–	–	·
c1cnc2ncc3sccc3c2c1	·	59	–	–	–	–	–
COc1ccc(CCNC(=O)C(=O)c2c[nH]c3ccccc23)cc1OC	·	–	–	–	–	·	·
O=C(COc1ccccc1)Nc1cccc(-c2nn[nH]n2)c1	–	70	–	–	–	–	–
C[C@@H]1CN([C@H](C)CO)C(=O)Cc2cc(NC(=O)Cn3cnnn3)ccc2O[C@@H]1CN(C)Cc1ccc(C(=O)Nc2ccccc2N)cc1	·	·	–	·	·	·	·
COc1ccc(C2(C)CC(C)(C)Nc3ccccc32)cc1 (centres undefined)	–	·	–	–	–	·	·
COc1ccc(CN2C[C@H](O)COC[C@@H]3O[C@@H](CC(=O)NCCN4CCCC4)CC[C@H]32)cc1	–	·	–	·	·	·	·
CC(C)NC(=O)Nc1ccc2c(c1)CC(=O)N([C@H](C)CO)C[C@@H](C)[C@H](CN(C)C)O2	–	·	–	·	·	·	·
C[C@H]1CN([C@@H](C)CO)C(=O)c2cc(-c3ccc(F)cc3)cnc2O[C@H]1CN(C)C(=O)NC1CCCC1	–	·	–	·	·	·	·
O=[N+]([O-])c1ccc(O)c(C=NNc2ccc(S(=O)(=O)O)cc2)c1	–	73	–	–	–	–	–
COc1cccc(C(=O)Nc2ccc(F)c(F)c2F)c1	–	51	·	·	–	–	–
COCC(=O)Nc1ccc2c(c1)C(=O)N(C)C[C@@H](OC)[C@@H](C)CN(Cc1cccnc1)[C@@H](C)CO2	·	·	–	·	·	·	·
COc1ccc(-c2cc(NCCc3ccncc3)n3ncnc3n2)cc1	–	51	·	–	–	–	–
O=C(C[C@H]1CC[C@H]2[C@@H](COC[C@H](O)CN2Cc2ccc(Oc3ccccc3)cc2)O1)Nc1nccs1	–	·	–	·	·	·	·
CO[C@H]1CN(C)C(=O)c2ccc(NC(=O)c3cccc(F)c3)cc2OC[C@H](C)N(C)C[C@@H]1C	·	·	–	·	·	·	·
c1ccc(-c2nnc(CSc3ccc4c(c3)OCCO4)o2)cc1	–	54	·	–	–	–	–
O=C(C1CC(=O)N(C2CCCC2)C1)N1CCN(c2ccc(F)cc2)CC1 (centres undefined)	–	61	–	–	·	–	–
COc1cc(O)cc2cc3c(c(O)c12)C(=O)CC(C)(O)O3 (centres undefined)	–	108	·	–	·	·	–
O=C(COc1ccccc1)Nc1cccc(-c2cn3cccnc3n2)c1	·	54	–	–	–	–	–
O=C(Nc1cccc(-c2nn[nH]n2)c1)c1csc2c1CCCC2	–	56	·	·	–	–	–
CC(=O)Nc1ccc(Nc2cc(C)nc3c(-c4ccccc4)cnn23)cc1	–	55	–	–	–	–	–
CN1CCc2c(sc3nc(NN)n(-c4ccc(Cl)cc4)c(=O)c23)C1	–	63	–	·	·	–	–
COc1nc(C)ccc1-c1noc(-c2ccccn2)n1	–	57	–	–	–	–	–
SMILES	miR122 inh	Dyrk1A ADPGlo	INS-1E GSIS act	Wnt act	NSD2 inh	MITF TRPM1 HTS	ADP-Glo artifact
N#CCC(N)=C(C#N)C#N	–	69	·	–	·	–	–
CSc1nc(SCC(=O)NCc2ccco2)c2c3c(sc2n1)CN(C)CC3	–	63	–	–	–	–	–
COc1cc2ccccc2cc1C(=O)Nc1ccccc1N1CCCC1	·	–	–	–	–	–	·
COc1cccc(NC(=O)c2sc(NC(=O)c3ccncc3)nc2C)c1	–	54	–	–	–	–	–
Cc1ccc(C)c(NC(=S)N(C)C)c1	–	·	–	–	–	–	·
O=C1/C(=C/c2ccc3c(c2)OCO3)Oc2cc(OCC(=O)N3CCC[C@H]3C(=O)O)ccc21	–	71	·	·	·	–	–
O=C(Nc1cccc(Cl)c1)ON=C1c2ccccc2-c2ccccc21	–	50	–	–	·	–	–
N#Cc1ccc(-c2ccc3c(c2)[C@@H]2[C@@H](CCN2C(=O)CN2CCOCC2)[C@H](CO)N3)cc1	–	·	–	·	·	·	·
CCS(=O)(=O)Nc1ccc2c(c1)C(=O)N(C)[C@@H]1CC[C@@H](CC(=O)NC)O[C@@H]1CO2	–	·	–	·	·	·	·
Fc1ccc2cnc(-c3ccccc3F)cc2c1	–	–	–	–	·	–	·
Cc1cccc(S(=O)(=O)N2C[C@H]3[C@@H](c4ccccc42)[C@H](CO)N3CC2CCCC2)c1	–	·	–	·	·	·	·
COc1ccc2c(c1)CCc1cc(C(=O)O)sc1-2	–	55	65	–	–	–	–
CSc1nc(SCC(N)=O)c2c3c(sc2n1)CN(C)CC3	–	85	–	–	·	–	–
C/C(=N\N(C)C)C1=C(O)c2ccccc2C1=O	·	–	–	–	–	–	·
C[C@@H]1CCCCO[C@H](CN(C)C(=O)Nc2ccc(C(F)(F)F)cc2)[C@H](C)CN([C@@H](C)CO)C(=O)c2cc(NC(=O)C3CCCCC3)ccc2O1	–	·	–	·	·	·	·
Oc1ccc(-c2nc3ncccn3c2Nc2ccc3c(c2)OCO3)cc1	–	60	–	·	–	–	–
CCC(=O)Nc1ccc2c(c1)C(=O)N(C)[C@H]1CC[C@H](CC(=O)N[C@@H](C)c3ccccc3)O[C@@H]1CO2	–	·	–	·	·	·	·
C[C@@H]1CN([C@@H](C)CO)C(=O)c2cc(NC(=O)CCN3CCOCC3)ccc2O[C@@H]1CN(C)Cc1ccccc1	–	·	–	·	·	·	·
Cc1cc(N)n2ncc(-c3ccccc3)c2n1	–	–	·	·	–	–	·
C[C@@H]1CCCCO[C@@H](CN(C)Cc2ccc(C(=O)O)cc2)[C@H](C)CN([C@@H](C)CO)C(=O)c2cc(NC(=O)Nc3cccc4ccccc34)ccc2O1	–	·	–	·	·	·	·
COc1cc(/C=C2\SC(N)=NC2=O)ccc1O	·	90	–	–	–	·	–
CCCC(=O)Nc1nc(-c2ccc3c(c2)OCCO3)cs1	–	55	–	–	·	91	–
Cc1ccccc1NC(=O)C1CCCN1S(=O)(=O)c1ccc2c(c1)n(C)c(=O)c(=O)n2C (centres undefined)	–	58	–	–	·	–	–
COc1ccc(C=C2C(=O)c3ccccc3C2=O)cc1O	–	84	–	–	–	–	–
O=C1C(=O)c2ccccc2C(O)=C1CC=C(Cl)Cl	–	66	–	–	–	·	–
SMILES	miR122 inh	Dyrk1A ADPGlo	INS-1E GSIS act	Wnt act	NSD2 inh	MITF TRPM1 HTS	ADP-Glo artifact
COc1cc(/C=N/NC(=O)c2ccoc2C)ccc1O	·	–	–	–	–	–	·
O=C(NC1CCCC1)c1cc(-c2cccs2)on1	–	–	–	·	–	–	·
COc1ccc(-c2csc3ncnc(Sc4nnnn4C)c23)cc1	–	50	–	–	·	–	–
COC(=O)C(CCSC)NC(=O)c1cccc([N+](=O)[O-])c1 (centres undefined)	–	–	·	·	–	–	·
Cc1scc(C(=O)N/N=C/c2ccc(OC(C)C)cc2)c1C	–	–	·	·	–	–	·
CC(=O)N(/N=C1\Sc2ccccc2C1=O)c1cccc(C)c1	–	50	–	·	–	–	–
